This is a sample that favours compounds with a hit; in the whole collection about 0.38% have one here.
Rab7 wt modul = dog Rab7 wildtype GTP binding, inhibitors and activators. GST-Rab7 beads, fluorescent GTP binding, flow cytometry; actives lie on both sides; untreated = 100%, excess cold GTP = 0%. GTP binding activity (percent of control), % at 10 µM. 190,000 compounds, 0.055% hits;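 active = fluorescent GTP binding to Rab7 beads changed by at least 20 points from the 100% baseline, either direction, mostly lower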;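 note: median green fluorescence of bound Bodipy-FL-GTP per Rab7 bead population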
HRas wt GTP bind = modulators of GTP binding to human HRas wildtype; P01112; GST-Ras wt beads, Bodipy-FL-GTP binding, flow cytometry; actives lie on both sides; GTP binding activity, % at 10 µM; 190,000 compounds, 0.14% hits;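 active = GTP binding activity at least 20% away from the 100% baseline, either lowered as inhibitor or raised as activator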;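 note: 0% = unlabeled GTP competition control and 100% = no-compound control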
Target sequence (P01112 whole entry, looked up): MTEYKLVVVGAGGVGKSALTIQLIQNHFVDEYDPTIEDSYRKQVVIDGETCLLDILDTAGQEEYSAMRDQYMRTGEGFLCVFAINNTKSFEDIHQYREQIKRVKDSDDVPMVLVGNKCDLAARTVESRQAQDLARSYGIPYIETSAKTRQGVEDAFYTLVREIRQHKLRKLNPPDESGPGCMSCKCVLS
Rab2 wt GTP = changes GTP binding to wildtype dog Rab2A, up or down | P61105 | GST-Rab2 wt beads, Bodipy-GTP binding, flow cytometry | GTP binding activity, % at 10 µM | 190,000 compounds, 0.19% hits;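 active = GTP binding activity at least 20 points away from 100%, either lowered or raised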;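 note: 0% = beads with excess unlabeled GTP and 100% = no-compound control corrected for plate trend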
Cdc42 wt GTP = human Cdc42 wildtype GTP binding change, either direction; GST-Cdc42 beads, Bodipy-GTP binding, flow cytometry; actives lie on both sides; percent activity (GTP binding), % at 10 µM; 190,000 compounds, 0.2% hits;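 active = percent activity GTP binding at least 20 points away from the 100% baseline, either down as inhibitor or up as activator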;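 note: median bead fluorescence of bound Bodipy-FL-GTP at 100 nM; 0% = excess unlabeled GTP control and 100% = no compound control; below 100% means less GTP binding so inhibitor and above means activator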
Target sequence (P60953 whole entry, looked up): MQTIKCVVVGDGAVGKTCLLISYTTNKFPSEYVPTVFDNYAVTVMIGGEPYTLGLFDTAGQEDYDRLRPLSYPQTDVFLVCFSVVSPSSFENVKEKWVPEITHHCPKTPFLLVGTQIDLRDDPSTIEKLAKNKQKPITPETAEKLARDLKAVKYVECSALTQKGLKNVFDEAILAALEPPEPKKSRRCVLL
Rac1 mut GTP = human Rac1 activated mutant GTP binding change | percent activity (GTP binding), % at 10 µM | 190,000 compounds, 0.11% hits | P63000 | GST-Rac1 activated beads, fluorescent GTP binding, flow cytometry; actives lie on both sides; 100% means binding = to untreated wells;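 active = GTP binding at least 20 percentage points away from the 100% baseline, in either direction, so actives lie on both sides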
Rac1 wt modul = human Rac1 wildtype GTP binding, inhibitors and activators. P63000. GST-Rac1 beads, fluorescent GTP binding, flow cytometry; actives lie on both sides; 0 = cold GTP competed, 100 = untreated. GTP binding activity (% of control), % at 10 µM. 190,000 compounds, 0.27% hits;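 active = GTP binding activity at least 20 points away from the 100% control level, either lower or higher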
Active calls of the source: *; ? = inconclusive; . = no result shown; [ ] = another dose, or the depositor's remark.

SMILES | Rab7 wt modul | HRas wt GTP bind | Rab2 wt GTP | Cdc42 wt GTP | Rac1 mut GTP | Rac1 wt modul
O=C(Cn1c(=S)[nH]c2ccccc2c1=O)N1CCN(c2ccc(F)cc2)CC1 | 100.0 | 98.0 | 97.0 | 95.0 | 95.0 | 97.0
O=C(COc1ncnc2cc([N+](=O)[O-])ccc12)NC(=O)NC1CCCCC1 | 90.0 | 85.0 | 79.0* | 80.0 | 89.0 | 75.0*
S=C(NCc1ccc(Cl)cc1)NN1CCOCC1 | 102.0 | 98.0 | 96.0 | 95.0 | 95.0 | 102.0
CCc1nnc(NC(=O)CSc2nnc(-c3cccnc3)n2C)s1 | 104.0 | 98.0 | 98.0 | 102.0 | 96.0 | 92.0
O=C(CN1C(=O)C(=O)N(Cc2ccco2)C1=O)NC1CCCCC1 | 95.0 | 96.0 | 97.0 | 96.0 | 97.0 | 99.0
O=C(CSc1ccc2nnc(-c3ccc(F)cc3)n2n1)N1CCCc2ccccc21 | 93.0 | 91.0 | 93.0 | 95.0 | 95.0 | 97.0
CCOC(=O)C1CCN(C(=O)c2cnn3c(C)cc(C)nc23)CC1 | 95.0 | 96.0 | 96.0 | 98.0 | 96.0 | 95.0
O=[N+]([O-])c1ccccc1/C=C/C=N/n1c(-c2ccco2)n[nH]c1=S | 84.0 | 80.0 | 82.0 | 76.0* | 75.0* | 77.0*
CCOc1ccc(Cn2c3ccc(OC)cc3c3nc4ccccc4nc32)cc1 | ? | 119.0 | 130.0*[activator] | 103.0 | 115.0 | 124.0*[activator]
O=C(O)c1ccccc1C(=O)NCc1cccnc1 | 97.0 | 101.0 | 100.0 | 99.0 | 102.0 | 104.0
Cc1noc(C)c1COc1cccc(C(=O)NCc2ccccc2Cl)c1 | 67.0* | 52.0* | 69.0* | 71.0* | 74.0* | 72.0*
O=C(Cc1ccc(Nc2nc(=S)[nH]c3ccccc23)cc1)NC1CCCCC1 | 82.0 | 68.0* | 66.0* | 65.0* | 76.0* | 57.0*
S=C(NCCc1ccccc1)NC1CC1 | 99.0 | 104.0 | 105.0 | 117.0 | 104.0 | 123.0*[activator]
CSc1nc(Cc2ccccc2)cc(=O)[nH]1 | 111.0 | 116.0 | 120.0*[activator] | 120.0*[activator] | 122.0*[activator] | 127.0*[activator]
CCCCNC(=O)c1cc([N+](=O)[O-])[nH]n1 | 104.0 | 106.0 | 104.0 | 108.0 | 108.0 | 127.0*[activator]
NC(=S)N=Nc1c(O)[nH]c2cc(F)c(F)cc12 | 90.0 | 80.0 | 78.0* | 91.0 | 89.0 | 81.0
CCOC(=O)Oc1ccc2oc(C)c(C(=O)OCCOC)c2c1 | 99.0 | 99.0 | 99.0 | 98.0 | 97.0 | 100.0
Cc1nnc2ccc(-c3cccc(NC(=O)c4ccc(Cl)nc4)c3)nn12 | 95.0 | 91.0 | 91.0 | 91.0 | 91.0 | 86.0
OCCNc1ncnc2c1sc1nc(N3CCOCC3)c3c(c12)CCC3 | 91.0 | 91.0 | 86.0 | 91.0 | 94.0 | 94.0
CC(C)(C)OC(=O)N[C@@H](Cc1ccccc1)c1nnc(S(=O)(=O)Cc2cccc(F)c2)o1 | 79.0* | 100.0 | 101.0 | 105.0 | 99.0 | 101.0
CC(C)(C)CC(=O)NC(=S)NCc1ccco1 | 108.0 | 103.0 | 103.0 | 103.0 | 100.0 | 125.0*[activator]
COc1ccccc1OCCn1cc(C(=O)O)c2ccccc21 | 109.0 | 111.0 | 114.0 | 114.0 | 120.0*[activator] | 120.0*[activator]
Oc1ccc(NC(=S)N=Nc2c(O)[nH]c3ccc(Br)cc23)cc1 | 92.0 | 80.0 | 79.0* | 79.0* | 90.0 | 79.0*
CS(=O)(=O)N1CCN(C(=O)C2c3ccccc3Oc3ccccc32)CC1 | 103.0 | 111.0 | 112.0 | 116.0 | 102.0 | 121.0*[activator]
O=C(O)c1cccc(S(=O)(=O)Nc2ccccc2Cl)c1 | 99.0 | 98.0 | 97.0 | 101.0 | 98.0 | 97.0
SMILES | Rab7 wt modul | HRas wt GTP bind | Rab2 wt GTP | Cdc42 wt GTP | Rac1 mut GTP | Rac1 wt modul
CCCc1nc2c(=O)n(C)c(=O)nc-2n(C)n1 | 99.0 | 89.0 | 89.0 | 74.0* | 84.0 | 94.0
CS(=O)(=O)N1CCc2cc(C(=O)OCC(=O)c3ccccc3)ccc21 | 94.0 | 96.0 | 94.0 | 99.0 | 95.0 | 94.0
Cc1ccc(Cc2cnc(NC(=O)/C(C#N)=C/c3ccc(-c4ccc([N+](=O)[O-])cc4)o3)s2)cc1 | 79.0* | 82.0 | 83.0 | 82.0 | 83.0 | 84.0
COc1ccc(C(=O)C2CCCN(S(=O)(=O)C(C)C)C2)c(C)c1 (configuration not stated) | 98.0 | 93.0 | 95.0 | 94.0 | 93.0 | 95.0
Cc1ccccc1NC(=O)C1CCCN1S(=O)(=O)c1cccc2cccnc12 (configuration not stated) | 109.0 | 113.0 | 113.0 | 117.0 | 111.0 | 128.0*[activator]
CC1=NC(=O)C(N=Nc2ccccc2)N1c1ccccc1 (configuration not stated) | 99.0 | 98.0 | 95.0 | 97.0 | 98.0 | 100.0
O=C(CCc1ccccn1)N1CCCC(CNS(=O)(=O)c2cccs2)C1 (configuration not stated) | 62.0* | 60.0* | 62.0* | 61.0* | 53.0* | 54.0*
O=C(CSc1nc2ncc(Cl)cc2[nH]1)N(Cc1ccccc1)C1CCS(=O)(=O)C1 (configuration not stated) | 95.0 | 96.0 | 98.0 | 98.0 | 97.0 | 98.0
CCc1c(O)nc(SCC(=O)N(CC)CC)[nH]c1=O | 98.0 | 94.0 | 94.0 | 94.0 | 96.0 | 99.0
O=C(Cc1c(O)c2ccccc2[nH]c1=O)NC1CCCCCC1 | 99.0 | 101.0 | 100.0 | 103.0 | 99.0 | 103.0
Cc1cc(C)nc(N2CCCC(C(=O)NC(C)C)C2)n1 (configuration not stated) | 102.0 | 99.0 | 96.0 | 98.0 | 93.0 | 98.0
NC1=NC(=O)/C(=C\c2ccc(O)c([N+](=O)[O-])c2)S1 | 85.0 | 66.0* | 63.0* | 61.0* | 80.0 | 78.0*
COc1cc(NC(=S)NCCc2ccc(S(N)(=O)=O)cc2)c(OC)cc1Cl | 92.0 | 96.0 | 95.0 | 95.0 | 94.0 | 97.0
O=C(NCc1cccnc1)c1cccn2c(=O)c3sccc3nc12 | 91.0 | 87.0 | 82.0 | 87.0 | 86.0 | 76.0*
CCN1/C(=C/C=C/C=C/c2sc3ccccc3[n+]2CC)Sc2ccccc21 | . | 51.0* | 57.0* | 63.0* | ? | 89.0
COc1ccc(C2N=C(c3ccccc3)C(C)(C)N2O)cc1OC (configuration not stated) | 94.0 | 98.0 | 98.0 | 97.0 | 97.0 | 95.0
O=C(Cn1c(-c2cscn2)nc2ccccc21)Nc1cc(F)ccc1F | 105.0 | 106.0 | 107.0 | 115.0 | 102.0 | 121.0*[activator]
COc1ccc(/C=N/NC(=O)c2ccncc2)cc1Cn1nc([N+](=O)[O-])c(Br)c1C | 97.0 | 74.0* | 68.0* | 65.0* | 83.0 | 76.0*

Bioassay records as filed in PubChem BioAssay.
